Laboratory results as given in PubChem BioAssay.
For part of these data: Measured potencies and affinities stand elsewhere. Calls of active or inactive are those of the source. Unless noted, how the calls were made is not given here.

Assays:
[1] = antimalarial activity against Dd2 strain (AID 2302;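 active means growth inhibition above 50% at the single 2 µM test dose, taken to imply half-maximal potency below 2 µM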;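 further: 0% = DMSO untreated growth and 100% = chloroquine plus artemisinin killed control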); details: P. falciparum Dd2 in RBCs, LDH growth readout, 72 h; at 2 µM; hits give high values
[2] = human hepatoma cell viability loss – ATP luminescence, cytotoxicity control for P. falciparum antimalarial project, primary screen (AID 2303;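 active means inhibition above 50%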;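 further: 0% = DMSO wells and 100% = digitonin-killed cells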); details: HepG2 viability, 24-48 h, at 10 µM, hits give high values
[3] = molecular target: L-lactate dehydrogenase (Plasmodium falciparum (isolate CDC / Honduras)) (UniProt Q27743); assay: PfLDH activity inhibition – cell lysate, 3D7 strain, counter-screen for P. falciparum growth inhibition project (AID 2304);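 further: 0% = vehicle and 100% = reference inhibitor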; details: P. falciparum 3D7 crude extract, LDH APAD/NBT absorbance; at 2 µM; hits give high values
Sequence of L-lactate dehydrogenase (Plasmodium falciparum (isolate CDC / Honduras)) (Q27743 whole entry, looked up): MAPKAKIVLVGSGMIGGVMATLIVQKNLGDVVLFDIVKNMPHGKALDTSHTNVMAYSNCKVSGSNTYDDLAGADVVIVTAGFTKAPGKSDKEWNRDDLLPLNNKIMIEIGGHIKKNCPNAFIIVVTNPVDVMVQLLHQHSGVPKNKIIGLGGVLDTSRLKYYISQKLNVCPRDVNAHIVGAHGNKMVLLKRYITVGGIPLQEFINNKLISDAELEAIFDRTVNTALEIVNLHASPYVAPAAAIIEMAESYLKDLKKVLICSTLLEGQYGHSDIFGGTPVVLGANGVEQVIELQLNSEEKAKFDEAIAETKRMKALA

[4] = inhibition of 3D7 malaria parasite growth – strain 3D7 (AID 2306);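 further: 0% = DMSO wells and 100% = chloroquine plus artemisinin control wells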; details: P. falciparum 3D7 erythrocytic growth, LDH absorbance, 72 h; at 2 µM; hits give high values
[5] = molecular target: Calcium-dependent protein kinase 1 (Plasmodium falciparum (isolate 3D7)) (UniProt P62344); assay: PfCDPK1 kinase inhibitors, biochemical, TCAMS library (AID 1159585; cut-off not given, nearly all actives have IC50 up to about 0.98 µM;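 further: inhibitors leave more ATP so luminescence rises with inhibition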); details: recombinant PfCDPK1, Kinase-Glo ATP depletion luminescence
Sequence of Calcium-dependent protein kinase 1 (Plasmodium falciparum (isolate 3D7)) (P62344 whole entry, looked up): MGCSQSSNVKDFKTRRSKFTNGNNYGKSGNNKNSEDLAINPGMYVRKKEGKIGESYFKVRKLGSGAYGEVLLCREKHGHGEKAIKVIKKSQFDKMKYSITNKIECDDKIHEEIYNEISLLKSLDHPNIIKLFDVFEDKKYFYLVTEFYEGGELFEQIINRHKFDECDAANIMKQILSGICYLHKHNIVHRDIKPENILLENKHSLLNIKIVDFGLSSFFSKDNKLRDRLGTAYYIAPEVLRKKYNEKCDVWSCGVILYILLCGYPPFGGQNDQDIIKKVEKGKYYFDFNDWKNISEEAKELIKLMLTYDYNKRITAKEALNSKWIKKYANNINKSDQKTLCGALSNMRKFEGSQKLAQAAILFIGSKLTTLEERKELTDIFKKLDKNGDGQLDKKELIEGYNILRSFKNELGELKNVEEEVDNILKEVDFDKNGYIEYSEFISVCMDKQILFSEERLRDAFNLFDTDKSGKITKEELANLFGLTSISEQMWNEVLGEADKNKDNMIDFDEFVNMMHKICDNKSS

[6] = molecular target: Plasmodium falciparum protein kinase 6 (PK6, PF3D7_1337100) (UniProt Q8IDW1); assay: PfPK6 kinase inhibitors, biochemical, TCAMS library (AID 1159586); details: recombinant PfPK6, Kinase-Glo ATP depletion luminescence
Sequence of Plasmodium falciparum protein kinase 6 (PK6, PF3D7_1337100) (Q8IDW1 1-305): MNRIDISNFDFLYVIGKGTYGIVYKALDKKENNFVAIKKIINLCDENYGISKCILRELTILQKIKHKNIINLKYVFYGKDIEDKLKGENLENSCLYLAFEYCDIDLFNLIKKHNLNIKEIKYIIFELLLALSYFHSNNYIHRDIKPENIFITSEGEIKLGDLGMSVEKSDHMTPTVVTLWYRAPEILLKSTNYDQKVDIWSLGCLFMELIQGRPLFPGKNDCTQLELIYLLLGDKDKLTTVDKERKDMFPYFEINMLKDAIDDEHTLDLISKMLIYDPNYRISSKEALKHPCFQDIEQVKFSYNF

[7] = molecular target: Protein kinase 7 (PK7), Plasmodium falciparum 3D7 (PF3D7_0213400) (UniProt Q7YTF7); assay: inhibition of Plasmodium PK7 catalytic activity – biochemical, TCAMS antimalarial set, Kinase-Glo luminescence (AID 1159587); details: recombinant PfPK7, Kinase-Glo ATP depletion luminescence
Sequence of Protein kinase 7 (PK7), Plasmodium falciparum 3D7 (PF3D7_0213400) (Q7YTF7 1-343): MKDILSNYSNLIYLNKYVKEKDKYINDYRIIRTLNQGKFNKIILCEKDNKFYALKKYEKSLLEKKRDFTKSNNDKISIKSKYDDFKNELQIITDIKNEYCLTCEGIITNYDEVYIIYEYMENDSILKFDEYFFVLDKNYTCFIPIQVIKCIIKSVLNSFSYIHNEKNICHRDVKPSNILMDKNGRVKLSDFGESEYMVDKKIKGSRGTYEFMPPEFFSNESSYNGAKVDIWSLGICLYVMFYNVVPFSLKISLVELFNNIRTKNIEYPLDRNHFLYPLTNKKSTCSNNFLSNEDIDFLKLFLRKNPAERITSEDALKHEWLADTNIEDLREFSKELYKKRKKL

[8] = molecular target: Calcium-dependent protein kinase 4 (Plasmodium falciparum (isolate 3D7)) (UniProt Q8IBS5); assay: PfCDPK4 kinase inhibitors, biochemical, TCAMS library (AID 1159588; cut-off not given, nearly all actives have IC50 up to about 0.91 µM); details: recombinant PfCDPK4, Kinase-Glo ATP depletion luminescence
Sequence of Calcium-dependent protein kinase 4 (Plasmodium falciparum (isolate 3D7)) (Q8IBS5 whole entry, looked up): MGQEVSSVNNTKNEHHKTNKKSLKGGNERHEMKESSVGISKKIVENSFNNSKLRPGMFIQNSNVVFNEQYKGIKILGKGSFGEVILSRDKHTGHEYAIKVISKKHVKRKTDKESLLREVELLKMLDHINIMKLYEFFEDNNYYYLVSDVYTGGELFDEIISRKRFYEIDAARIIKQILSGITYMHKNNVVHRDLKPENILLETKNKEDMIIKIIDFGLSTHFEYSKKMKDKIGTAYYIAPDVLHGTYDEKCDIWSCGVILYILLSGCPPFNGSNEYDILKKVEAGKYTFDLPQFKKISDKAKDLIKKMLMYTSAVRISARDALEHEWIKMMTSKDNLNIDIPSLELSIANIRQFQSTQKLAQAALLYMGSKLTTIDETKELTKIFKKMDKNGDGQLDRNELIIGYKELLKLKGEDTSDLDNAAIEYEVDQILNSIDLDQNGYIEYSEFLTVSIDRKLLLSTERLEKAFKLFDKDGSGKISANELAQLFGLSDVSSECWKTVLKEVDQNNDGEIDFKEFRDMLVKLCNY

CO/C(=C\C=C\c1cc2cc(Cl)c(Cl)cc2[nH]1)C(=O)NC1C[C@@H](C)N(C)[C@@H](C)C1 (some centres not stated)
inactive: inhibition [3] 1% | outcome [5] | outcome [6] | outcome [7] | outcome [8]
active: growth inhibition [1] 57% | inhibition [2] 64% | growth inhibition [4] 97%

O=C(NCc1cccc(C(F)(F)F)c1)c1ccc(CNC(=O)c2ccc(O)c(-c3ccc(Cl)c(Cl)c3)c2)cc1
inactive: growth inhibition [1] 15% | inhibition [2] 7% | inhibition [3] 2% | outcome [5] | outcome [6] | outcome [7] | outcome [8]
active: growth inhibition [4] 92%

O=C(NCC1CCC1)c1cnc(Nc2cccc(Cl)c2)nc1N1CCC1
active: growth inhibition [1] 75% | growth inhibition [4] 98%
inactive: inhibition [2] 21% | inhibition [3] 2% | outcome [5] | outcome [6] | outcome [7] | outcome [8]

O=C(CCN(Cc1ccco1)c1nc(-c2ccc(F)cc2)nc2ccccc12)NC1CC1
active: growth inhibition [1] 54% | growth inhibition [4] 94%
inactive: inhibition [2] -12% | inhibition [3] 4% | outcome [5] | outcome [6] | outcome [7] | outcome [8]

COc1ccc(-c2ccc(NC(=O)c3ccc(C#N)cc3)cc2)cc1CN1CCC(O)CC1
active: growth inhibition [4] 94%
inactive: growth inhibition [1] 28% | inhibition [2] 24% | inhibition [3] 7% | outcome [5] | outcome [6] | outcome [7] | outcome [8]

Cc1cc2nc(-c3ccc(OCC(=O)NCc4ccc(C(C)(C)C)cc4)cc3)[nH]c2cc1C
inactive: growth inhibition [1] 0% | inhibition [2] 11% | inhibition [3] 2% | outcome [5] | outcome [6] | outcome [7] | outcome [8]
active: growth inhibition [4] 94%

CCCCOP(=O)(COc1ccc(CCN(CC(O)COc2cccc3[nH]c4ccccc4c23)CC(O)COc2cccc3[nH]c4ccccc4c23)cc1)C1CCCCC1 (configuration not stated)
inactive: inhibition [2] 7% | inhibition [3] 4% | outcome [5] | outcome [6] | outcome [7] | outcome [8]
active: growth inhibition [1] 92% | growth inhibition [4] 89%

Cc1ccccc1C1CCN(C2CCC(NC(=O)c3cc4cc(Cl)ccc4o3)CC2)CC1 (configuration not stated)
active: growth inhibition [4] 89%
inactive: growth inhibition [1] 30% | inhibition [2] 22% | inhibition [3] -2% | outcome [5] | outcome [6] | outcome [7] | outcome [8]

CC(C)N1CCN(C(CN2CCN(CCCOc3cccc(F)c3)CC2)c2ccc(F)cc2)CC1 (configuration not stated)
inactive: growth inhibition [1] 38% | inhibition [2] 38% | inhibition [3] 0% | outcome [5] | outcome [6] | outcome [7] | outcome [8]
active: growth inhibition [4] 92%

O=C(Nc1ccc(-c2nc3ccccc3[nH]2)cc1)c1ccc(S(=O)(=O)N2CCc3ccccc32)cc1
active: growth inhibition [4] 102%
inactive: growth inhibition [1] 34% | inhibition [2] 32% | inhibition [3] 3% | outcome [5] | outcome [6] | outcome [7] | outcome [8]

CCCC1N=C(N)N=C(N)N1c1ccc(OC)cc1 (configuration not stated)
active: growth inhibition [4] 96%
inactive: growth inhibition [1] 4% | inhibition [2] -2% | inhibition [3] -3% | outcome [5] | outcome [6] | outcome [7] | outcome [8]

CN1CCN(CC(=O)Nc2cccc(-c3ccc(-c4nc5ccc(F)cc5[nH]4)s3)c2)CC1
active: growth inhibition [1] 94% | inhibition [2] 71% | growth inhibition [4] 101%
inactive: inhibition [3] -4% | outcome [5] | outcome [6] | outcome [7] | outcome [8]

CCOC(=O)c1ccc(NC(=O)N[C@H]2CCN(CCCCCNC(=O)/C=C/c3ccc(Cl)c(Cl)c3)C2)cc1
active: growth inhibition [4] 98%
inactive: growth inhibition [1] 1% | inhibition [2] 21% | inhibition [3] -4% | outcome [5] | outcome [6] | outcome [7] | outcome [8]

CCc1c[nH]c2c(N(c3ccccc3)S(C)(=O)=O)cc(C(=O)N[C@@H](Cc3ccccc3)[C@H](O)CNCc3cccc(C(F)(F)F)c3)cc12
active: growth inhibition [1] 98% | growth inhibition [4] 93%
inactive: inhibition [2] 20% | inhibition [3] 1% | outcome [5] | outcome [6] | outcome [7] | outcome [8]

Cc1cc(CN2CC[C@H](NC(=O)c3ccc(Cl)c(Cl)c3)C2)ccc1OCCCN(C)C
active: growth inhibition [4] 99%
inactive: growth inhibition [1] 35% | inhibition [2] 41% | inhibition [3] 0% | outcome [5] | outcome [6] | outcome [7] | outcome [8]

Cc1cc(Nc2ccc(Oc3ccc(Cl)cc3)cc2)nc(N)n1
active: growth inhibition [1] 71% | growth inhibition [4] 101%
inactive: inhibition [2] 49% | inhibition [3] 7% | outcome [5] | outcome [6] | outcome [7] | outcome [8]

CCOc1cc(CC)ccc1C1CCN(CCN2CCC(CNC(=O)c3ccc(-c4ccc(C#N)cc4)cc3)CC2)CC1
inactive: inhibition [3] 5% | outcome [5] | outcome [6] | outcome [7] | outcome [8]
active: growth inhibition [1] 100% | inhibition [2] 53% | growth inhibition [4] 89%

CCN(CCCN1CCCCC1)c1nccc(Nc2ccc(Cl)cc2)n1
inactive: inhibition [2] 19% | inhibition [3] -1% | outcome [5] | outcome [6] | outcome [7] | outcome [8]
active: growth inhibition [1] 63% | growth inhibition [4] 89%

COc1cccc(C(C)(C)NC[C@@H](O)[C@H](Cc2ccccc2)NC(=O)c2cc(C3CCCC3)cc(N3CCCCS3(=O)=O)c2F)c1
inactive: inhibition [2] 16% | inhibition [3] 7% | outcome [5] | outcome [6] | outcome [7] | outcome [8]
active: growth inhibition [1] 99% | growth inhibition [4] 99%

CCC(C)c1ccc(NC(=O)Nc2ccnc3ccccc23)cc1 (configuration not stated)
inactive: growth inhibition [1] 42% | inhibition [2] 27% | inhibition [3] -2% | outcome [5] | outcome [6] | outcome [7] | outcome [8]
active: growth inhibition [4] 98%

O=C(/C=C/c1ccc(Cl)c(Cl)c1)NCCCCN1CCCN(C(=O)Nc2ccc(F)c(Cl)c2)CC1
inactive: growth inhibition [1] 2% | inhibition [3] 1% | outcome [5] | outcome [6] | outcome [7] | outcome [8]
active: inhibition [2] 69% | growth inhibition [4] 87%

CC(C)CC(=O)N1CCNC[C@@H]1C(=O)NC1CC1
active: growth inhibition [4] 82%
inactive: growth inhibition [1] -2% | inhibition [2] -7% | inhibition [3] -4% | outcome [5] | outcome [6] | outcome [7] | outcome [8]

Fc1ccc2nc(-c3cccc(-c4cccc(CNCc5cnn(-c6ccccc6)n5)c4)c3)[nH]c2c1
active: growth inhibition [1] 57% | growth inhibition [4] 91%
inactive: inhibition [2] 18% | inhibition [3] 4% | outcome [5] | outcome [6] | outcome [7] | outcome [8]

NC(N)=NCC=C(c1ccccc1)c1ccccc1
inactive: inhibition [2] 9% | inhibition [3] 1% | outcome [5] | outcome [6] | outcome [7] | outcome [8]
active: growth inhibition [1] 83% | growth inhibition [4] 94%

Fc1ccc2nc(-c3ccc(-c4ccc(CNCC5CCCO5)cc4)cc3)[nH]c2c1 (configuration not stated)
inactive: inhibition [2] 26% | inhibition [3] -3% | outcome [5] | outcome [6] | outcome [7] | outcome [8]
active: growth inhibition [1] 100% | growth inhibition [4] 101%

CN1CCN(CC(=O)Nc2cccc(-c3cccc(-c4nc5ccc(C(F)(F)F)cc5[nH]4)c3)c2)CC1
active: growth inhibition [1] 98% | growth inhibition [4] 101%
inactive: inhibition [2] 26% | inhibition [3] 4% | outcome [5] | outcome [6] | outcome [7] | outcome [8]

Nc1nc(N)c2c(Cl)c(N(Cc3ccccc3)Cc3ccccc3)ccc2n1
active: inhibition [2] 66% | growth inhibition [4] 96%
inactive: growth inhibition [1] 2% | inhibition [3] 2% | outcome [5] | outcome [6] | outcome [7] | outcome [8]

COc1ccc2nccc([C@@H](O)CN3CCC(NC(=O)[C@@H]4Cc5ccccc5CN4C(=O)OC(C)(C)C)CC3)c2c1
active: growth inhibition [1] 61% | growth inhibition [4] 92%
inactive: inhibition [2] 15% | inhibition [3] 4% | outcome [5] | outcome [6] | outcome [7] | outcome [8]

CCN(CCCN1CCCCC1)c1cc(C)nc(Nc2ccc(Cl)cc2C)n1
active: growth inhibition [4] 95%
inactive: growth inhibition [1] 46% | inhibition [2] 44% | inhibition [3] 2% | outcome [5] | outcome [6] | outcome [7] | outcome [8]

CNS(=O)(=O)CCNCc1ccc(-c2ccc3ncnc(Nc4ccc(OCc5ccccc5)cc4)c3c2)o1
inactive: growth inhibition [1] 26% | inhibition [2] 19% | inhibition [3] -3% | outcome [5] | outcome [6] | outcome [7] | outcome [8]
active: growth inhibition [4] 101%

CN1CCN(Cc2cc3cc(NC(=O)/C=C/c4ccc(Cl)cc4)ccc3s2)CC1
active: inhibition [2] 51% | growth inhibition [4] 100%
inactive: growth inhibition [1] 20% | inhibition [3] 2% | outcome [5] | outcome [6] | outcome [7] | outcome [8]

Cc1ccccc1C1CCN(C2CCC(NC(=O)c3cc(-c4ccccc4)oc3C)CC2)CC1 (configuration not stated)
inactive: growth inhibition [1] 32% | inhibition [2] 46% | inhibition [3] 0% | outcome [5] | outcome [6] | outcome [7] | outcome [8]
active: growth inhibition [4] 100%

Cc1cc(C(=O)Nc2nc(-c3ccccn3)nc3ccsc23)no1
active: growth inhibition [1] 90% | growth inhibition [4] 98%
inactive: inhibition [2] 44% | inhibition [3] 0% | outcome [5] | outcome [6] | outcome [7] | outcome [8]

CS(=O)(=O)Nc1cccc(-c2cnc3[nH]cc(-c4ccc(C(=O)O)cc4)c3c2)c1
active: growth inhibition [1] 82% | growth inhibition [4] 98%
inactive: inhibition [2] -11% | inhibition [3] 0% | outcome [5] | outcome [6] | outcome [7] | outcome [8]

CC(C)c1ccc(CN2CCC(CNC(=O)c3cc(-c4cccc(C(F)(F)F)c4)cs3)C2)cc1 (configuration not stated)
inactive: inhibition [2] 36% | inhibition [3] 5% | outcome [5] | outcome [6] | outcome [7] | outcome [8]
active: growth inhibition [1] 60% | growth inhibition [4] 99%

COc1cc2ncnc(Nc3ccc(OCc4ccccc4)c(OCc4ccccc4)c3)c2cc1OC
inactive: inhibition [2] 4% | inhibition [3] -1% | outcome [5] | outcome [6] | outcome [7] | outcome [8]
active: growth inhibition [1] 57% | growth inhibition [4] 100%

CC(=O)Nc1ccc(C(=O)Nc2cccc(-c3cccc(-c4nc5c(C)cccc5[nH]4)c3)c2)cn1
inactive: inhibition [2] 16% | inhibition [3] -2% | outcome [5] | outcome [6] | outcome [7] | outcome [8]
active: growth inhibition [1] 100% | growth inhibition [4] 101%

CN(CCCCNC(=O)c1cc2ccccc2[nH]1)C1CC2(CCN(C(=O)OC(C)(C)C)CC2)c2ccccc21 (configuration not stated)
active: growth inhibition [1] 75% | growth inhibition [4] 86%
inactive: inhibition [2] 12% | inhibition [3] 2% | outcome [5] | outcome [6] | outcome [7] | outcome [8]

CCOC(=O)c1cnc2c(OC)cc(OC)c(Cl)c2c1Nc1cccc(C)c1
inactive: growth inhibition [1] 20% | inhibition [2] 0% | inhibition [3] -2% | outcome [5] | outcome [6] | outcome [7] | outcome [8]
active: growth inhibition [4] 95%
